# Measurements from ChEMBL document CHEMBL3433997, “St. Jude Leishmania screening dataset” (2016).
# Assays:
# Type in all cases: functional
# [1] = biological target: Solute carrier family 2, facilitated glucose transporter member 1 (Homo sapiens) (UniProt P11166); test: ST_JUDE_LEISH: Cytotoxicity at 2uM final concentration against transgenic Leishmania Mexicana promastigotes LmGLUT1 that are glucose transport deficient and complemented with the human glucose transporter GLUT1. Activity is measured by DNA content using SYBR green in vitro
# Sequence of Solute carrier family 2, facilitated glucose transporter member 1 (Homo sapiens) (P11166 whole entry): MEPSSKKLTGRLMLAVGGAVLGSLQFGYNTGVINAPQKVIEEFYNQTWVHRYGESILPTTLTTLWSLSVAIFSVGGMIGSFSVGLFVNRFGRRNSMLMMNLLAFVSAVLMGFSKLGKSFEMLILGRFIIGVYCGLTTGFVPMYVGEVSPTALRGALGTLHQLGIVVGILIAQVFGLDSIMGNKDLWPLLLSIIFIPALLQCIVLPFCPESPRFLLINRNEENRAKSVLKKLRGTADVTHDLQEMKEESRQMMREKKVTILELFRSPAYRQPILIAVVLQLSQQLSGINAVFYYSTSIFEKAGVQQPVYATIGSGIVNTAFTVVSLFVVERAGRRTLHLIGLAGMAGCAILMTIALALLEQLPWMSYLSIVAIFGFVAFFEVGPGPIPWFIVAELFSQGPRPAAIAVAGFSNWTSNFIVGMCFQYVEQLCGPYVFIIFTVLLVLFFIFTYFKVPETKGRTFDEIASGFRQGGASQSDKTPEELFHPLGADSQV
# [2] = biological target: Hexose transporter 1 (Plasmodium falciparum) (UniProt O97467); test: ST_JUDE_LEISH: Cytotoxicity at 2uM final concentration against transgenic Leishmania Mexicana promastigotes LmPfHT that are glucose transport deficient and complemented with the Plasmodium falciparum hexose transporter. Activity is measured by DNA content using SYBR green in vitro
# [3] = biological target: Glucose transporter (Leishmania mexicana) (UniProt O61059); test: ST_JUDE_LEISH: Cytotoxicity at 2uM final concentration against transgenic Leishmania Mexicana promastigotes LmGT2 that are glucose transport deficient and complemented with the L. Mexicana glucose transporter 2. Activity is measured by DNA content using SYBR green in vitro
Compound,inhibition [1],inhibition [2],inhibition [3]
COc1nc2c(CCN3CC[C@H](NCc4cc(C#N)c5c(c4)OCCO5)[C@H](O)C3)ccnc2cc1F,14.4%,18%,3.29%
CC(=O)Nc1cccc(NC(=O)CSc2ccc(-c3nc4ccccc4[nH]3)cn2)c1,0.84%,-0.63%,-0.27%
CC1(C)CCC(C)(C)c2c1ccc(C1CCN(CCCCNC(=O)c3ccc(-c4ccc(C#N)cc4)cc3)CC1)c2OCC(N)=O,3.73%,4.26%,4.33%
